From PubChem BioAssay (NCATS)
Records with an inconclusive call do not appear. Activity calls are given as the source filed them. Unless noted, calls come from the whole dose curve; as a rule, active = well fitted curve in the direction sought with a large enough effect; inconclusive = small, poorly fitted or top-dose-only effect, or another doubt; inactive = no such curve, though single readings can be large; an effect the other way counts as inactive or inconclusive.

Key:
[1] = Cell Viability - BJ (AID 421; calls by dose curve;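 note: potency is the fitted concentration of half-maximal effect; cells exposed to compound for 40 hours at 37 °C before readout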); conditions: BJ fibroblast viability, qHTS
Method in brief: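 Quantitative HTS: ATP depletion in BJ cells after 40 hr compound exposure in complete culture medium, detected with CellTiter-Glo; AC50 from standard Hill fits.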

[2] = Cell Viability - Hek293 (AID 427;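 active = compounds whose dose-response curve shows a full or clear partial loss of cell viability, called from curve shape rather than a numeric limit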;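 note: potency is the fitted concentration of half-maximal effect; cells exposed to compound for 40 hours at 37 °C before reading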); conditions: qHTS
Method in brief: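 AC50 values derive from Hill-modelled concentration-response of ATP-based luminescence, normalized between DMSO-only and 100 uM tamoxifen controls. Cells were exposed in complete culture medium for 40 hr at 37 °C before detection.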

[3] = Cell Viability - HepG2 (AID 433; calls by dose curve;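 note: potency is the fitted concentration of half-maximal effect; potency for ATP loss meaning cytotoxicity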); conditions: qHTS
Method in brief: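 Read-out is luciferase-based quantitation of cellular ATP as a measure of viable HepG2 cells after 40 h treatment at 37 °C. Signal decrease is scaled between DMSO-only and 100 uM tamoxifen controls, with AC50 fitted by the Hill equation.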

[4] = Cell Viability - MRC5 (AID 434; calls by dose curve;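 note: potency is the fitted concentration of half-maximal effect; potency reflects cytotoxicity seen as loss of intracellular ATP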); conditions: MRC5 lung fibroblast viability, qHTS
Method in brief: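 MRC5 normal human lung fibroblasts, 1500 cells/well, exposed to compound for 40 hr at 37 C. Cellular ATP was read by CellTiter-Glo luminescence; data normalized to DMSO and 100 uM tamoxifen, with AC50 from Hill fits.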

[5] = Cell Viability - SK-N-SH (AID 435; calls by dose curve;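 note: potency is the fitted concentration of half-maximal effect; compound exposure lasted 40 h at 37 °C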); conditions: SK-N-SH neuroblastoma cell viability qHTS
Method in brief: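 Luminescent ATP signal served as the viability read-out after 40 hours of compound treatment of human neuroblastoma SK-N-SH cells. Concentration-response data, scaled between DMSO and 100 uM tamoxifen, gave AC50 values by standard Hill modeling.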

[6] = biological target: Mitogen-activated protein kinase 10 (Mus musculus) (UniProt Q61831); experiment: JNK3 AlphaScreen Assay (AID 530; active = well fitted curve in either direction with a large enough effect, not every such curve was filed as active;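 note: kinase came from lysate of stimulated human HepG2 cells; signal reports phosphorylation of biotinylated GST-cJun 1-79 at Ser73 with 10 µM ATP; % is set by controls: 0 for no effect and ±100 for the full control effect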); conditions: JNK3 lysate, c-Jun phosphorylation; series mostly up to 57.1 µM
Method in brief: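 Pre-activated (IL-1β/TNFα) JNK3 in HepG2 lysates phosphorylates biotin-GST-cJun(1-79), 10 uM ATP; anti-phospho-cJun(Ser73) AlphaScreen read at room temperature, pH 7.6 Tris buffer. Compounds pre-incubated 15 min as titrations.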

[7] = Cell Viability - N2a (AID 540); conditions: N2a mouse neuroblastoma cell viability; activity change, negative = cytotoxicity: at 92.2 µM (top of the series);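 note: plate controls were DMSO alone for no effect and tamoxifen control for full effect; nearly all actives have a fitted effect of over 45% in size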
Method in brief: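 Mouse neuroblastoma N2a cells, 1500/well, exposed to compounds 40 h at 37 °C in complete medium. Viability measured as cellular ATP by CellTiter-Glo luminescence; AC50 from Hill fits of concentration-response.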

[8] = Cell Viability - NIH 3T3 (AID 541); conditions: NIH 3T3 cell viability, qHTS; activity change, negative = cytotoxicity: at 92.2 µM (top of the series);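 note: plate controls were DMSO alone for no effect and tamoxifen positive control for full effect; nearly all actives have a fitted effect of over 25% in size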
Method in brief: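 Mouse NIH 3T3 fibroblasts, 1000 cells/well, rested 5 hr at 37 °C, then exposed to compound for 40 hr at 37 °C in complete medium. Viability read as intracellular ATP by CellTiter-Glo luminescence; AC50 from Hill-equation fits of concentration-response data.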

[9] = Cell Viability - HUV-EC-C (AID 542); conditions: HUV-EC-C endothelial cell viability, qHTS; series mostly up to 92.2 µM; note: % is set by controls: 0 for no effect and ±100 for the full control effect; nearly all actives have a fitted effect of over 35% in size
Method in brief: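 HUV-EC-C human vascular endothelial cells, 1000/well, exposed to compound for 40 hr at 37 °C in complete medium. Intracellular ATP was read by CellTiter-Glo luminescence. AC50 came from Hill-equation fits of concentration-response data.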

[10] = Cell Viability - H-4-II-E (AID 543); conditions: H-4-II-E rat hepatoma viability; series mostly up to 92.2 µM; note: % is set by controls: 0 for no effect and ±100 for the full control effect; nearly all actives have a fitted effect of over 35% in size
Method in brief: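 Rat hepatoma H-4-II-E cells, 1500 per well, treated 40 h at 37 °C in complete medium. Cellular ATP read by CellTiter-Glo luminescence; AC50 from Hill fits of concentration-response.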

[11] = Cell Viability - SH-SY5Y (AID 544); conditions: SH-SY5Y neuroblastoma cell viability; viability change, negative = cytotoxic: at 92.2 µM (top of the series); note: nearly all actives have a fitted effect of over 55% in size
Method in brief: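 SH-SY5Y human neuroblastoma cells (1500/well) incubated 5 h, then compound-treated 40 h at 37 °C in complete medium. Viability read as intracellular ATP by CellTiter-Glo luminescence after 20 min; AC50 from Hill-equation fits of qHTS concentration-response.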

[12] = Cell Viability - Renal Proximal Tubule (AID 545); conditions: renal proximal tubule cells viability, primary cells of rat origin; series mostly up to 91.7 µM; note: nearly all actives have a fitted effect of over 40% in size
Method in brief: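 Luminescent ATP signal (CellTiter-Glo) served as the viability read-out after 40 hr compound exposure of freshly isolated rat proximal tubule cells at 37 °C. Concentration-dependent ATP loss was fitted with the Hill equation to give AC50.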

[13] = Cell Viability - Mesenchymal (AID 546); conditions: mesenchymal cells viability, qHTS; series mostly up to 91.7 µM;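 note: cells exposed to compound for 40 hours before reading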
Method in brief: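 Human kidney mesenchymal cells from normal renal glomeruli, 1000 cells/well, rested 5 hr at 37 °C, then treated 40 hr at 37 °C in complete medium. Cellular ATP read by CellTiter-Glo luminescence; AC50 from Hill-equation fits.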

[14] = Cellular Toxicity (caspase-3) HepG2 (AID 654); conditions: HepG2 caspase-3 activation, luminescence; series mostly up to 92.2 µM;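 note: cells exposed to compound for 16 hours before reading; 0% = DMSO alone and 100% = caspase signal from 100 µM tamoxifen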
Method in brief: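 HepG2 cells (1500/well) were treated 16 h at 37 °C in complete medium, then caspase 3/7 activity was read by Caspase-Glo luminescence. Data were normalized to DMSO and 100 uM tamoxifen; AC50 came from Hill-equation fits of qHTS concentration-response.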

[15] = Cellular Toxicity (caspase-3) HUV-EC-C (AID 656); conditions: HUV-EC-C cells, caspase-3 activation (apoptosis), vehicle = 0, 100 µM tamoxifen = 100%; series mostly up to 92.2 µM
Method in brief: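 qHTS; HUV-EC-C, 1000 cells/well; 5 hr settle, 16 hr cmpd, 37°C; Caspase-Glo 3/7, 20 min RT; luminescence. Norm: DMSO = 0%, tamoxifen 100 uM = 100%. Hill-fit AC50.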

[16] = Cellular Toxicity (caspase-3) SHSY5Y (AID 657); conditions: SH-SY5Y caspase-3 activation, DMSO zero, 10 µM staurosporine = 100%; series mostly up to 91.7 µM;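 note: cells exposed to compound for 16 hours at 37 °C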
Method in brief: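 qHTS, SH-SY5Y, 1500 cells/well, 5 h pre-incubation 37 °C; compound 16 h 37 °C; Caspase-Glo 3/7 1 h RT; luminescence. Norm.: DMSO = 0, 10 uM staurosporine = 100%. Hill fit → AC50.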

[17] = Cellular Toxicity (caspase-3) BJ (AID 658); conditions: BJ fibroblasts, luminescence, normalized: DMSO 0%, staurosporine 100%; series mostly up to 91.7 µM;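 note: cells exposed to compound for 16 hours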
Method in brief: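 BJ human foreskin fibroblasts, 1000 cells/well, treated 16 hours at 37 °C in complete medium; caspase 3/7 activity by Caspase-Glo luminescence after 1 hr at room temperature. Normalized to DMSO and 10 uM staurosporine; AC50 from Hill fits.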

[18] = Cellular Toxicity (caspase-3) MRC-5 (AID 659); conditions: MRC-5 cells, luminescence, normalized: DMSO 0%, 10 µM staurosporine 100%; series mostly up to 91.7 µM
Method in brief: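 MRC-5 human normal lung fibroblasts, 1500 cells/well, treated 16 h at 37 °C in complete medium. Caspase 3/7 measured by Caspase-Glo luminescence after 1 h at room temperature. Normalized to DMSO and 10 uM staurosporine; AC50 from Hill fit.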

[19] = Cellular Toxicity (caspase-3) Jurkat (AID 655); conditions: Jurkat caspase-3 activation, luminescence; caspase-3 activation: at 92.2 µM (top of the series), DMSO = 0%, tamoxifen = 100%;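 note: cells exposed to compound for 16 h at 37 °C before reading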
Method in brief: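 5000 Jurkat cells/well; compound 16 hr, 37 °C; Caspase-Glo 3/7 added, 20 min RT; luminescence read. Norm: DMSO = 0%, tamoxifen 100 uM = 100%. AC50, Hill model.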

[20] = Cell Viability - Jurkat (AID 426;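 active = dose-dependent loss of cell ATP signal giving a full or clear fitted curve, ranked by lower potency value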; note: potency is the fitted concentration of half-maximal effect); conditions: qHTS
Method in brief: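 Jurkat (Clone E6-1) cells, 5000/well in complete medium, exposed to compounds for 40 hr at 37C; intracellular ATP measured by CellTiter-Glo luminescence after 20 min at room temperature. AC50 from Hill fits.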

O=[N+]([O-])c1cccc(C(F)(F)F)c1
inactive: Potency [1] > 92 µM | Potency [2] > 92 µM | Potency [3] > 92 µM | Potency [4] > 92 µM | Potency [5] > 92 µM | outcome [6] | activity change, negative = cytotoxicity [7] 4.54% | Potency [8] | Potency [9] | Potency [10] | Potency [11] | Potency [12] | Potency [13] | Potency [14] | outcome [15] | outcome [16] | outcome [17] | outcome [18]

ICCc1ccccc1
active: viability change, negative = cytotoxic [11] -96.6%
inactive: Potency [1] > 92 µM | Potency [2] > 92 µM | Potency [3] > 92 µM | Potency [5] > 92 µM | outcome [6] | activity change, negative = cytotoxicity [7] 0.359% | Potency [8] | Potency [9] | Potency [10] | Potency [12] | Potency [13] | Potency [14] | caspase-3 activation [19] 0.274% | outcome [15] | outcome [16] | outcome [17] | outcome [18]

CC1(N)CCC(C(C)(C)N)CC1 (stereo not given)
inactive: Potency [1] > 92 µM | Potency [20] > 92 µM | Potency [2] > 92 µM | Potency [3] > 92 µM | Potency [5] > 92 µM | activity change, negative = cytotoxicity [7] -2.82% | Potency [8] | Potency [9] | Potency [10] | Potency [12] | Potency [13] | Potency [14] | caspase-3 activation [19] 1.23% | outcome [15] | outcome [16] | outcome [17] | outcome [18]

Nc1cc([N+](=O)[O-])ccc1C(=O)O
inactive: Potency [1] > 92 µM | Potency [2] > 92 µM | Potency [3] > 92 µM | Potency [4] > 92 µM | Potency [5] > 92 µM | outcome [6] | activity change, negative = cytotoxicity [7] 7.91% | Potency [9] | Potency [10] | Potency [11] | Potency [12] | Potency [13] | Potency [14] | caspase-3 activation [19] -2.73% | outcome [15] | outcome [16] | outcome [17]
